This passage reports fold change results from PubChem BioAssay AID1259312 (Keith Lab, Institute of Cancer Science, University of …, 2017).

Molecules are shown by their SMILES. In all, about 4,500 compounds went through this assay and about 200 (4.4%) were called active.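 Rule for the calls: active = cell survival measured by absorbance rises more than 2.5-fold over infected cells without compound; inactive = the rest.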 The sample as a whole holds a higher share of actives than the screen did.

This experiment in a line: survival after telomere uncapping, modulators, primary screen, cell-based (AID 1259312).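 Note: virus expresses mutant telomerase RNA that uncaps telomeres and kills cells; compound added 2 days after infection so exposure lasts 3 days.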 To be noted: HCT116 + Ad-hTR-mut, MTT, 5 d; at 10 µM, active compounds read high.
With `Nc1nnc(SCc2ccc(Cl)cc2)s1`, the fold change is 1.21 (inactive). For the molecule `c1ccc(-c2nc(-c3ccccn3)nc(-c3ccccn3)n2)nc1`, the fold change was 3.31 (active). In the case of `CCc1sc(/C=C(/C#N)C(=O)OC)cc1[N+](=O)[O-]`, the fold change was -2.59 (inactive). For `Clc1ccc(N=Cc2cccs2)cc1`, the fold change was 1.21 (inactive). For `S=C(c1ccc(-c2ccc(Br)cc2)o1)N1CCOCC1` the value was 1.09 (inactive); for `c1ccc(N=C(Nc2ccccc2)N2CCOCC2)cc1`, 1.32 (inactive); for `Cc1nc2ccc3ccccc3c2s1`, -2.18 (inactive). With `CCCN=C(CC)c1c(C(F)(F)F)[nH]n(-c2nc3ccccc3s2)c1=O`, the fold change entry was “inactive”.

In the case of `N#CC1=C(N)n2c(s/c(=C/c3ccc(Cl)cc3Cl)c2=O)=C(C#N)C1c1ccc(Cl)cc1Cl` (stereo unspecified), the fold change was 1.33 (inactive). In the case of `C=CCn1c(COc2ccccc2)n[nH]c1=S`, the fold change is 1.52 (inactive). `c1ccc(-c2ccc3ccccc3n2)nc1`: the fold change was -1.13 (inactive). Turning to `O=S(=O)(c1ccccc1)N1CCN(CCO)CC1`, the fold change is -1.34 (inactive). With `O=S(=O)(c1ccc(Cl)cc1)N1CCc2ccccc21`, the fold change is 4.39 (active).

Consider `Cc1cc(Cl)c2ccccc2n1`, for which the fold change was -1.67 (inactive). For the molecule `CC(C(=O)Nn1cnnc1)N1C(=O)c2ccccc2C1=O` (stereo unspecified), the fold change was -8.91 (inactive). As to `Cc1sc2ccccc2[n+]1CCCS(=O)(=O)[O-]`, the fold change is 2.97 (active). For `O=c1[nH]cnc2nn(-c3ccccc3)nc12` the value was “inactive”; for `O=S(=O)(c1ccc(Cl)cc1)N1CCOC1C(Cl)(Cl)Cl` (stereo unspecified), -2.17 (inactive); for `COc1cc(N=Cc2cc3ccccc3nc2Cl)c(OC)cc1Cl`, 3.58 (active). As to `O=[N+]([O-])c1cc(Cl)ccc1N1CCOCC1`, the fold change was -1.07 (inactive). `Cc1ccc(-c2nnc(CSc3nnc(-c4ccccc4)o3)o2)n1C`: the fold change was -1.36 (inactive). With `N#CC1=C(N)OC2=C(C(=O)CCC2)C12C(=O)Nc1ccccc12` (stereo unspecified), the fold change was 2.26 (inactive).

On to `O=S(=O)(Nc1cc(Cl)cc(Cl)c1)c1cccs1`, for which the fold change is -1.41 (inactive). As to `OCCOc1c(Cl)cc(Cl)c2cccnc12`, the fold change was -1.42 (inactive). For `Cc1cc(C)nc(Sc2ccc3nsnc3c2[N+](=O)[O-])n1` the value was 2.01 (inactive). For `CCN(CC)CCCN1c2ccccc2Sc2ccc(C(F)(F)F)cc21`, the fold change was 5.26 (active). Regarding `COc1ccc(C2C3CCC=C3C(C#N)=C(N)C2(C#N)C#N)cc1` (stereo unspecified), the fold change is -1.15 (inactive). For `N#Cc1sc2nc3c(cc2c1N)CCCC3` the value was 1.19 (inactive); for `O=S(=O)(Nc1ccc(F)c(Cl)c1)c1ccc(Cl)cc1`, 2.99 (active). For `O=S(=O)(c1ccccc1)N1CCc2ccccc21`, the fold change is -1.19 (inactive). Consider `S=c1[nH]nc(COc2ccccc2)n1-c1ccccc1`, for which the fold change was 1.72 (inactive).
